Out of some 390,000 compounds screened, about 17,000 (4.4%) were called active. Not shown: some 8% with an inconclusive outcome. Shown is part of a subset that was picked to be rich in actives. Where a call stands in place of a potency, no number is given. Values without a mark were called inactive. Calls come from the whole dose curve; as a rule, active = well fitted inhibition curve with a large enough effect; inconclusive = small, poorly fitted or top-dose-only effect; inactive = no such curve, though single readings can be large or run the other way.
Potency is the fitted concentration of half-maximal effect.

Lysine-specific demethylase 4A (Homo sapiens), sequence (O75164 whole entry, looked up, the tested form may be a part): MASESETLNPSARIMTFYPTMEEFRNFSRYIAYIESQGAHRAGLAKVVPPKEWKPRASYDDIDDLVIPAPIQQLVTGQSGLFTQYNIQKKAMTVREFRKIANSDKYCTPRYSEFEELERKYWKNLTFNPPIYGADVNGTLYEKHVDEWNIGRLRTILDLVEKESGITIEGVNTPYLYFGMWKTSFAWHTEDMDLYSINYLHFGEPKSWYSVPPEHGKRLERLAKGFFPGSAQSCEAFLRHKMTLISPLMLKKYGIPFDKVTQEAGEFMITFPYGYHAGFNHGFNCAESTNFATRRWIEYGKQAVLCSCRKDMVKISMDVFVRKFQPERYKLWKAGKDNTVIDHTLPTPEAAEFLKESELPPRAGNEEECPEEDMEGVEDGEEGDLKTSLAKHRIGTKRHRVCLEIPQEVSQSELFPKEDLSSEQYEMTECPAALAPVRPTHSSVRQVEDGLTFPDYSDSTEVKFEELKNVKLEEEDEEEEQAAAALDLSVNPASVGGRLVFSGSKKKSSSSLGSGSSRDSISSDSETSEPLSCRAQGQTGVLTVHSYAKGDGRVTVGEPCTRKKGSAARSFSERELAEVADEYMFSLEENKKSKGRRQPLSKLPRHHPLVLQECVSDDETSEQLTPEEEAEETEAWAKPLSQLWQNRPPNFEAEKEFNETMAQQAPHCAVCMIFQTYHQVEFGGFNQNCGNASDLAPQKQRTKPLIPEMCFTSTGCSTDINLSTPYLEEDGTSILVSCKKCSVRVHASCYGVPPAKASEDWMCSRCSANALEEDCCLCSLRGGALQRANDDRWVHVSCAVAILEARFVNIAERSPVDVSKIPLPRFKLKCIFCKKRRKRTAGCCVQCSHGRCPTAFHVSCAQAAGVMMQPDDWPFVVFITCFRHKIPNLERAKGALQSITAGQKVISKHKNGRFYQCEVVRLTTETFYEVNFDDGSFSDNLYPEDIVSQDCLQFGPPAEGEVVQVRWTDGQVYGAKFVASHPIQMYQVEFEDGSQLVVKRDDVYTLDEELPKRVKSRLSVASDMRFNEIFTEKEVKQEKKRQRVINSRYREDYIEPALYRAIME

This test concerns the target Lysine-specific demethylase 4A (Homo sapiens) (UniProt O75164). Kind of test: qHTS Assay for Inhibitors of JMJD2A-Tudor Domain. Note: nearly all actives have a fitted effect of over 50% in size. Conditions: AlphaScreen JMJD2A-Tudor / H3K4me3 peptide binding; series mostly up to 114 µM. (In general: qHTS replaces the single test concentration by a dilution series.)
For the compound `CC(=O)Nc1cccc(NC(=O)CSc2cn(CC(=O)N3CCCC3)c3ccccc23)c1`, the Potency result is “inactive”.
With `Cc1ccc(NC(=O)COC(=O)CCc2nc3ccccc3n2-c2ccccc2)c(C)c1`, the Potency entry was “inactive”.
On to `COc1ccc(-n2c(=O)c3sc4ccccc4c3n(CC(=O)Nc3cccc(C)c3)c2=O)cc1`, for which the Potency result is “inactive”.
For `Cc1c(CN2CCC(CO)(CCOc3ccccc3)CC2)[nH]c2ccc(Cl)cc12`, the Potency is 50.1 µM (active).
Still for that read-out and setting: under `CCOc1cc(/C=N/Nc2cc(C)nc3ccc(C)cc23)ccc1O` stands “inactive”.
`CC(=O)Nn1cc2c(=O)n(C)c(=O)n(C)c2c1`: the Potency result was “inactive”.
Still for that read-out and setting: under `Cc1ccc(CNC(=O)CCNS(=O)(=O)c2ccc3c(c2)oc(=O)n3C)cc1` stands “inactive”; under `CCCc1nn2c(=O)cc(COC(=O)c3ccc(NC(=O)C(C)Oc4ccccc4)cc3)nc2s1` (stereo not drawn), “inactive”.
With `CCCn1c2ccccc2c2cnn(CC(=O)NCCCOC(C)C)c(=O)c21`, the Potency result was “inactive”.
Take `CC1=C/C(=N\OS(=O)(=O)c2ccccc2)C=CC1=O`: the Potency was 22.4 µM (active).
For the compound `Nn1c(SCC(=O)Nc2nccs2)nncc1=O`, the Potency was 28.2 µM (active).
The same measure, in the same setting: under `O=[N+]([O-])c1cccc(S(=O)(=O)NCc2ccccn2)c1` stands “inactive”; under `CC(C)c1ccc(C2C(C#N)=C(N)Oc3c2oc(CO)cc3=O)cc1` (stereo not drawn), “inactive”; under `CCOC(=O)COc1nc(C)cc(C(F)(F)F)c1C#N`, “inactive”.
As to `S=c1nc2ccccc2c2nc(-c3cccnc3)[nH]n12`, the activity change, negative = inhibition is -17.6% [at 11.4 µM].
On to `O=C(CCc1[nH]c2ccccc2c1Sc1ccccc1)N(CCO)CCO`, for which the Potency is 79.4 µM (active).
On the same count and under the same terms, under `O=C(CN1C(=O)COc2ccc(Cl)cc21)Nc1ccc(N2CCOCC2)cc1` stands “inactive”; under `COc1ccc2c(c1)c(=O)c(C(=O)c1ccccc1)cn2CC(=O)Nc1ccc2c(c1)OCCO2`, “inactive”.
Take `O=C(CCCOc1ccccc1)NCc1ccco1`: the Potency entry was “inactive”.
Same read-out and setting: as for `CC(C)(C)OC(=O)N1CCC(NC(=O)c2[nH]cnc2C(=O)N[C@@H](Cc2ccccc2)C(=O)OCc2ccccc2)CC1`, the entry is “inactive”; as for `CCOc1ccc(CN2CCCN(C)CC2)cc1`, 3.55 µM (active).
The same measure, in the same setting: as for `Cc1c(Cl)cccc1NC(=O)N1CCN(C(=O)c2nsc3ccccc23)CC1`, the entry is “inactive”; as for `CCOc1ccc(N(CC)C(=O)C2CCN(S(=O)(=O)c3cccc4nonc34)CC2)cc1`, “inactive”; as for `COc1cc(NC(=O)c2cc(C3CC3)nc3c2c(C)nn3-c2ccccc2)cc(OC)c1`, “inactive”.
Same read-out and setting: as for `O=C(Nc1nnc(C2CC(=O)N(c3ccc(Cl)cc3)C2)s1)c1ccco1` (stereo not drawn), the entry is “inactive”; as for `COc1ccc(C2Nc3ccccc3C(=O)N2Cc2ccccc2)cc1Cn1nnc2ccccc21` (stereo not drawn), “inactive”.
Consider `Cc1ccc(N2CCN(c3ccc(C)cc3)C2c2ccccn2)cc1`, for which the Potency is 25.1 µM (active).
Take `C=CCNC(=S)N/N=C/c1ccc(C)s1`: the Potency result was “inactive”.
Still for that read-out and setting: as for `CCOC(=O)c1c(C)oc2nc(C)nc(Nc3ccc(CC)cc3)c12`, the entry is “inactive”; as for `CC(Sc1nnnn1C)C(=O)NC(=O)NC1CCCCC1` (stereo not drawn), “inactive”.
On the same count and under the same terms, as for `COc1cc(C2C3=C(CCCC3=O)OC3=C2C(=O)CCC3)ccc1OCC(=O)Nc1ccccc1`, the entry is “inactive”; as for `COc1ccc(N2CCN(S(=O)(=O)CCNC(=O)C(c3ccccc3)c3ccccc3)CC2)cc1`, “inactive”; as for `COc1ccc(-c2cn3c(n2)sc2cc(C(=O)Nc4ccccc4F)ccc23)cc1`, “inactive”.
On the same count and under the same terms, as for `COc1cc(/C=N/O)cc(Br)c1OCc1cccc(Cl)c1`, the entry is “inactive”.
Consider `O=C(NC1CCN(Cc2ccccc2)CC1)c1ccc(Cn2c(=O)c3ccccc3n(Cc3cccc(F)c3)c2=O)cc1`, for which the Potency result is “inactive”.
On the same count and under the same terms, under `CCc1ccc(-n2nnc(-c3nc(-c4ccccc4)no3)c2C)cc1` stands “inactive”.
For `CCOC(=O)CNC(=O)c1cc2c(=O)n3cccc(C)c3nc2s1`, the Potency entry was “inactive”.
Turning to `COc1ccc(Cl)cc1NC(=O)CCS(=O)(=O)c1ccc(Br)cc1`, the Potency is 22.4 µM (active).
Same read-out and setting: as for `CCN(CC)S(=O)(=O)c1nnc(NC(=O)COc2ccccc2Cl)s1`, the figure is 31.6 µM (active); as for `Cc1cccc(NC(=O)CSCC(=O)Nc2nnc(C3CC3)s2)c1`, “inactive”; as for `Cc1ccccc1NC(=O)CCOc1ccccc1`, “inactive”.
Take `COc1ccc(OC)c(CNC(=O)Cn2nc(C)c3c(C)n(-c4ccc(C)cc4)nc3c2=O)c1`: the Potency was 35.5 µM (active).
Regarding `Cc1ccc(C(=O)N2CC(=O)Nc3ccc(F)cc3C2c2ccc(F)cc2)cc1` (stereo not drawn), the Potency result is “inactive”.
For the compound `O=C(NCC(c1ccc(Cl)cc1)N1CCOCC1)c1ccccc1F` (stereo not drawn), the Potency result was “inactive”.
Still for that read-out and setting: as for `COc1ccc(-n2c(-c3ccc(OC)c(OC)c3)n[nH]c2=S)cc1`, the figure is 1.26 µM (active); as for `N#C/C(=C\C1=C(N2CCOCC2)C(=C\c2ccccc2)/CC1)C(=O)Nc1ccccc1F`, 4.47 µM (active); as for `COc1ccc(S(=O)(=O)NCc2cccn2Cc2cccc(C)c2)cc1Cl`, “inactive”.
On the same count and under the same terms, under `CCCN1CCN(CCCNC(=O)c2cnn(-c3ccc(C)cc3)c2-n2cccc2)CC1` stands “inactive”.
On to `O=C(Nc1cc(C(F)(F)F)ccc1Cl)c1nc2ccccc2nc1N1CCCCC1`, for which the Potency result is “inactive”.
The same measure, in the same setting: as for `Cc1ccc(NC(=O)NC(C)c2c(-n3cccc3)sc(C)c2C)c(C)c1` (stereo not drawn), the entry is “inactive”.
On to `COc1cc(Cl)c(C)cc1NC(=O)CCc1nc2cccnc2n1Cc1cccs1`, for which the Potency entry is “inactive”.
Still for that read-out and setting: as for `Cc1cc(NC(=O)CC(C)C)cc(-c2nc3ncccc3o2)c1O`, the entry is “inactive”.
Still for that read-out and setting: under `Cc1ccccc1N/N=C/c1ccc(N2CCOCC2)cc1` stands 50.1 µM (active); under `COc1cc(N2C(=O)CSC2=S)cc(OC)c1OC`, “inactive”; under `Cc1nc(-c2ccccc2)sc1C(=O)/C=C/N(C)C`, 44.7 µM (active).
Turning to `CC1=C(C(=O)OCC2CCCCC2)C(c2c(F)cccc2Cl)CC(=O)N1` (stereo not drawn), the Potency entry is “inactive”.
For `CCc1ccc(C(=O)CC2(O)C(=O)N(CCc3ccccc3)c3ccc(Br)cc32)cc1` (stereo not drawn), the Potency result is “inactive”.
As to `CCCc1cc(-c2n[nH]c(=S)n2Cc2ccccc2)cs1`, the Potency entry was “inactive”.
The same measure, in the same setting: as for `COc1ccc(S(=O)(=O)Nc2ccc3cn[nH]c3c2)cc1[N+](=O)[O-]`, the entry is “inactive”.
On the same count and under the same terms, as for `COc1ccccc1-n1c(-c2ccc(C)cc2)cn2c3c(=O)n(C)c(=O)n(C)c3nc12`, the entry is “inactive”; as for `Cc1oc(-c2cccc(Cl)c2)[n+]([O-])c1C`, 79.4 µM (active); as for `Cc1cccc(N2CCN(C(=O)c3ccc(Nc4nc5ccccc5n5nnnc45)cc3)CC2)c1C`, “inactive”.
The same measure, in the same setting: as for `COc1cccc(OCC(O)CNC(=O)c2oc3c(C)c(C)ccc3c2C)c1` (stereo not drawn), the entry is “inactive”.

These data come from PubChem BioAssay AID504339 (National Center for Advancing Translational Sciences (NCATS), 2011).
